# Laboratory results as given in PubChem BioAssay (NCI).
# Compounds without any hit were thinned out: in the full panel of roughly 83,000, 20% have a hit.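 Results are percent growth after 48 hours of single-concentration exposure. 100 means growth as in untreated cells, lower positive values show inhibition; negative values down to -100 show cell death.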 Unmarked numbers belong to inactive results. Calls of active or inactive are those of the source. How the source made its calls: active means growth percent below 10; inactive means the rest.
# Test system: IGROV1 ovarian
# Test: NCI-60 one-dose screen, 48 h (100 = growth as untreated, 0 = no growth, -100 = all killed)
# Conditions: 10 µM unless noted
row,SMILES,growth
1,O=C(NNC(=O)N1c2ccccc2C=Cc2ccccc21)c1ccc2ccccc2c1,102%
2,CCOC(=O)C1C(=O)C=C(c2ccc(OC)cc2)CC1c1sc(N(C)Cc2ccccc2)nc1Cl (stereo not drawn),104%
3,CCc1cnc(=S)n(-c2ccccc2)c1,105%
4,CCN(CC)c1ccc2[nH]c3c(C(N)=O)cc(=O)c(=O)c=3oc2c1,-44.4% (active)
5,CC1(C)C(=O)/C(=C\c2ccc(C(F)(F)F)cc2)C[C@]2(C)[C@H]3CC[C@@H]4[C@H]5[C@H](C(=O)/C=C/c6ccc(C(F)(F)F)cc6)CC[C@]5(CO)CC[C@@]4(C)[C@]3(C)CC[C@@H]12,92.4%
6,O=[N+]([O-])c1ccc(Sc2ncccn2)c([N+](=O)[O-])c1,-9.02% (active)
7,CC(C)(C)OC(=O)NC(CSCc1ccccc1)C(=O)ON1C(=O)CCC1=O (stereo not drawn),114%
8,C/C(=C\c1ccc(OCC(=O)O)c(Cl)c1Cl)[N+](=O)[O-],133%
9,CC(C)CC1NC(C)(C)CO1 (stereo not drawn),112%
10,CC(NNC(C)c1ccccc1)c1ccccc1 (stereo not drawn),117%
11,CC(C)(C)n1cc(-c2ccnc(NCCCNS(=O)(=O)c3ccc(C(F)(F)F)cc3)c2)c(-c2cccc(O)c2)n1,31.3%
12,CC(C)(C)n1cc(-c2ccnc(NCCCNS(=O)(=O)c3ccc(Br)cc3)c2)c(-c2cccc(O)c2)n1,34.9%
13,Cn1cc(-c2cnc3ccc(NC(=O)Nc4ccc(F)c(Br)c4)cc3n2)cn1,32.8%
14,CC(C)(C)c1[nH]nc2c1C(c1cc3ccccc3[nH]c1=O)Nc1cc(C(=O)Nc3ccc(Cl)cc3)ccc1N2 (stereo not drawn),59.6%
15,O=C([O][Sn]([O]C(=O)c1ccccn1)([c]1ccccc1)[c]1ccccc1)c1ccccn1,74.1%
16,CC(C)(C)N1CCC1C(N)=O (stereo not drawn),265%
17,CC(C)(C)n1cc(-c2ccnc(NCCCNS(=O)(=O)c3ccc(Cl)cc3)c2)c(-c2cccc(O)c2)n1,8.56% (active)
18,O=C(Nc1ccc(NCCN2CCOCC2)nc1)c1ccc([N+](=O)[O-])cc1,121%
19,COc1cc(-c2ncn(/C=C\C(=O)OC(C)C)n2)cc(C(F)(F)F)c1,14.3%
20,O=C(NNC(=O)N1c2ccccc2C=Cc2ccccc21)c1ccccc1,110%

row,SMILES,growth
1,CC(C)(C)n1cc(-c2ccnc(NCCNS(=O)(=O)c3ccc(Cl)cc3)c2)c(-c2cccc(O)c2)n1,79.1%
2,Clc1ccccc1-c1nc2ccccc2[nH]1,108%
3,CC(C)(C)n1cc(-c2ccnc(NCCNS(=O)(=O)c3ccc(C(F)(F)F)cc3)c2)c(-c2cccc(O)c2)n1,71.4%
4,CC(=O)Oc1csc(N(C(C)=O)c2cc(C(=O)O)cc(C(=O)O)c2)n1,101%
5,COc1ccncc1S(=O)(=O)NC(=O)Nc1ccc(Cl)c(Cl)c1,82.7%
6,COc1ccc(-c2nc(/C=N/Nc3cc(C)nc4ccc(Cl)cc34)c(C)o2)cc1,-78.8% (active)
7,COc1ccc(C(=O)N2NC(=O)/C(=C/c3ccccc3F)N=C2c2ccccc2)cc1,107%
8,CCOC(=O)CC(=O)OC,111%
9,CN1C=CN(Cc2ccc(-c3ccccn3)nc2)[CH-]1.CN1C=CN(Cc2ccc(-c3ccccn3)nc2)[CH-]1.[Au+3],3.06% (active)
10,COc1cccc(/C=C2\Oc3cc(OCCCN4CCCC4)ccc3C2=O)c1OC,96.1%
11,O=C1C(Cl)=C(Nc2ccccn2)C(=O)c2ccccc21,34.4%
12,Cc1ccc2[nH]c(=O)c3c(c2c1)Oc1ncn2nc(-c4ccco4)nc2c1C3c1ccc(Cl)cc1 (stereo not drawn),98%
13,COc1ccc(C2CC(c3ccc(OC)cc3OC)=NN2c2ccc(S(N)(=O)=O)cc2)cc1 (stereo not drawn),82.5%
14,c1ccc(-c2nnc(-c3ccccn3)s2)nc1,80.7%
15,Clc1cc2c(nn1)Nc1ccccc1S2,27.5%
16,O=[N+]([O-])c1cc(S(=O)(=O)Oc2ccccc2)ccc1Cl,-78.2% (active)
17,COc1cc(/C=N\NC(=O)CN2CCN(c3cc4c(cc3F)c(=O)c(C(=O)N/N=C/c3cc(OC)c(OC)c(OC)c3)cn4C3CC3)CC2)cc(OC)c1OC,-16.6% (active)
18,NC1=C(/C(N)=N/O)C(c2ccccc2)c2ccc3ccccc3c2O1 (stereo not drawn),29%
19,OCc1ncc(-c2ccccc2)s1,113%

# Test system: OVCAR-3 ovarian
# Test: as above
# Conditions: 10 µM unless noted
row,SMILES,growth
1,O=C(NNC(=O)N1c2ccccc2C=Cc2ccccc21)c1ccc2ccccc2c1,101%
2,CCOC(=O)C1C(=O)C=C(c2ccc(OC)cc2)CC1c1sc(N(C)Cc2ccccc2)nc1Cl (stereo not drawn),87.5%
3,CCc1cnc(=S)n(-c2ccccc2)c1,98.5%
4,CCN(CC)c1ccc2[nH]c3c(C(N)=O)cc(=O)c(=O)c=3oc2c1,-35.9% (active)
5,CC1(C)C(=O)/C(=C\c2ccc(C(F)(F)F)cc2)C[C@]2(C)[C@H]3CC[C@@H]4[C@H]5[C@H](C(=O)/C=C/c6ccc(C(F)(F)F)cc6)CC[C@]5(CO)CC[C@@]4(C)[C@]3(C)CC[C@@H]12,97%
6,O=[N+]([O-])c1ccc(Sc2ncccn2)c([N+](=O)[O-])c1,7.76% (active)
7,CC(C)(C)OC(=O)NC(CSCc1ccccc1)C(=O)ON1C(=O)CCC1=O (stereo not drawn),107%
8,C/C(=C\c1ccc(OCC(=O)O)c(Cl)c1Cl)[N+](=O)[O-],99.9%
9,CC(C)CC1NC(C)(C)CO1 (stereo not drawn),106%
10,CC(NNC(C)c1ccccc1)c1ccccc1 (stereo not drawn),118%
11,CC(C)(C)n1cc(-c2ccnc(NCCCNS(=O)(=O)c3ccc(C(F)(F)F)cc3)c2)c(-c2cccc(O)c2)n1,42.5%
12,CC(C)(C)n1cc(-c2ccnc(NCCCNS(=O)(=O)c3ccc(Br)cc3)c2)c(-c2cccc(O)c2)n1,42.8%
13,Cn1cc(-c2cnc3ccc(NC(=O)Nc4ccc(F)c(Br)c4)cc3n2)cn1,28.2%
14,CC(C)(C)c1[nH]nc2c1C(c1cc3ccccc3[nH]c1=O)Nc1cc(C(=O)Nc3ccc(Cl)cc3)ccc1N2 (stereo not drawn),58.4%
15,O=C([O][Sn]([O]C(=O)c1ccccn1)([c]1ccccc1)[c]1ccccc1)c1ccccn1,71.4%
16,CC(C)(C)N1CCC1C(N)=O (stereo not drawn),105%
17,CC(C)(C)n1cc(-c2ccnc(NCCCNS(=O)(=O)c3ccc(Cl)cc3)c2)c(-c2cccc(O)c2)n1,4.31% (active)
18,O=C(Nc1ccc(NCCN2CCOCC2)nc1)c1ccc([N+](=O)[O-])cc1,114%
19,COc1cc(-c2ncn(/C=C\C(=O)OC(C)C)n2)cc(C(F)(F)F)c1,-42.1% (active)
20,O=C(NNC(=O)N1c2ccccc2C=Cc2ccccc21)c1ccccc1,113%

row,SMILES,growth
1,CC(C)(C)n1cc(-c2ccnc(NCCNS(=O)(=O)c3ccc(Cl)cc3)c2)c(-c2cccc(O)c2)n1,72.5%
2,Clc1ccccc1-c1nc2ccccc2[nH]1,102%
3,CC(C)(C)n1cc(-c2ccnc(NCCNS(=O)(=O)c3ccc(C(F)(F)F)cc3)c2)c(-c2cccc(O)c2)n1,68.1%
4,CC(=O)Oc1csc(N(C(C)=O)c2cc(C(=O)O)cc(C(=O)O)c2)n1,105%
5,COc1ccncc1S(=O)(=O)NC(=O)Nc1ccc(Cl)c(Cl)c1,90%
6,COc1ccc(-c2nc(/C=N/Nc3cc(C)nc4ccc(Cl)cc34)c(C)o2)cc1,-96.9% (active)
7,COc1ccc(C(=O)N2NC(=O)/C(=C/c3ccccc3F)N=C2c2ccccc2)cc1,114%
8,CCOC(=O)CC(=O)OC,123%
9,CN1C=CN(Cc2ccc(-c3ccccn3)nc2)[CH-]1.CN1C=CN(Cc2ccc(-c3ccccn3)nc2)[CH-]1.[Au+3],32.3%
10,COc1cccc(/C=C2\Oc3cc(OCCCN4CCCC4)ccc3C2=O)c1OC,99%
11,O=C1C(Cl)=C(Nc2ccccn2)C(=O)c2ccccc21,26.9%
12,Cc1ccc2[nH]c(=O)c3c(c2c1)Oc1ncn2nc(-c4ccco4)nc2c1C3c1ccc(Cl)cc1 (stereo not drawn),111%
13,COc1ccc(C2CC(c3ccc(OC)cc3OC)=NN2c2ccc(S(N)(=O)=O)cc2)cc1 (stereo not drawn),119%
14,c1ccc(-c2nnc(-c3ccccn3)s2)nc1,95.5%
15,Clc1cc2c(nn1)Nc1ccccc1S2,117%
16,O=[N+]([O-])c1cc(S(=O)(=O)Oc2ccccc2)ccc1Cl,-94.7% (active)
17,COc1cc(/C=N\NC(=O)CN2CCN(c3cc4c(cc3F)c(=O)c(C(=O)N/N=C/c3cc(OC)c(OC)c(OC)c3)cn4C3CC3)CC2)cc(OC)c1OC,-75.2% (active)
18,NC1=C(/C(N)=N/O)C(c2ccccc2)c2ccc3ccccc3c2O1 (stereo not drawn),-3.21% (active)
19,OCc1ncc(-c2ccccc2)s1,101%
